For test [1], the target named is Tyrosine-protein kinase SYK (Homo sapiens) (UniProt P43405). To be noted: at 10 µM.
In test [2] the target is T1, Mitogen-activated protein kinase kinase kinase 7 (Homo sapiens) (UniProt O43318).
T1 sequence (whole entry): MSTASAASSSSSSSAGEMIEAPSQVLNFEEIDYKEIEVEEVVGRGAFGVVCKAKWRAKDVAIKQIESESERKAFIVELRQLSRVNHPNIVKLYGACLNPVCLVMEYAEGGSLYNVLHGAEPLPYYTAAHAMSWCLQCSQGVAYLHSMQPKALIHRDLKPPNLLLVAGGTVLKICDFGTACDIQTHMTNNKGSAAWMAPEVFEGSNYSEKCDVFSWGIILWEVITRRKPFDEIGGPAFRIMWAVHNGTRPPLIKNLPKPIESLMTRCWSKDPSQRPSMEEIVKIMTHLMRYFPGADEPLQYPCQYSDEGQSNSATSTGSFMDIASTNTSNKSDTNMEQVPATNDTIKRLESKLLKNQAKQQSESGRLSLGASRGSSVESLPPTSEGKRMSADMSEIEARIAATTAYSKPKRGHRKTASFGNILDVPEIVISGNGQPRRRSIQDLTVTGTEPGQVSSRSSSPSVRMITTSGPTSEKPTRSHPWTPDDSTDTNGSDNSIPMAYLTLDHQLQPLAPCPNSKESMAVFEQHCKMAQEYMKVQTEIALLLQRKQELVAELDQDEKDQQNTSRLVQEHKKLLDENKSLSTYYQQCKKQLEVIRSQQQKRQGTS
The conditions noted are these: at 10 µM.

For test [3], the target named is T2, Serine/threonine-protein kinase TAO1 (Homo sapiens) (UniProt Q7L7X3).
T2 sequence (whole entry): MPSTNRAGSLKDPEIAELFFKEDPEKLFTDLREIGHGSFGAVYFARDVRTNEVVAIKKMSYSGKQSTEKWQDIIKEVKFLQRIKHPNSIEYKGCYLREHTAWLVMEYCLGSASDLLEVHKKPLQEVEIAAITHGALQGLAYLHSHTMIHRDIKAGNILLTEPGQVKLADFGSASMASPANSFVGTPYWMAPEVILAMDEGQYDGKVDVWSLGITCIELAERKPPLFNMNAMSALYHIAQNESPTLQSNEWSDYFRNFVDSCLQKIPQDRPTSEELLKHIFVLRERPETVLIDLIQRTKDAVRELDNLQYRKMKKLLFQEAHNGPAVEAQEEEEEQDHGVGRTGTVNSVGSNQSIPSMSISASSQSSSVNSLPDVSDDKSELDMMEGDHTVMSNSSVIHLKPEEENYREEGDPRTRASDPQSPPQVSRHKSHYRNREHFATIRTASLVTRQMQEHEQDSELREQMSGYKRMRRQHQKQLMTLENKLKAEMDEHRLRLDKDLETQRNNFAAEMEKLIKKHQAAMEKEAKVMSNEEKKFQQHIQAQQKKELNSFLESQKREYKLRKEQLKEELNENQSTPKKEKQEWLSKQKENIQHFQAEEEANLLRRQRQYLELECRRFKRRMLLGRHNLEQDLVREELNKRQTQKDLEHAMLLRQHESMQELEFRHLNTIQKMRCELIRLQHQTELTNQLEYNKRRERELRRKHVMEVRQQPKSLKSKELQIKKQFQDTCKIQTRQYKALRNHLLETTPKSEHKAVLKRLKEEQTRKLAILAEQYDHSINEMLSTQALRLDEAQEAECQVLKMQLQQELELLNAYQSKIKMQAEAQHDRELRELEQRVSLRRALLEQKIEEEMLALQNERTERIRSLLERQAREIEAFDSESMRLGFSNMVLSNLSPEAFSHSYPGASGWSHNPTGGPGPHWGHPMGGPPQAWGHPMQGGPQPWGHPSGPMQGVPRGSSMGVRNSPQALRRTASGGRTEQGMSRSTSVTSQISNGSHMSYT
To be noted: at 1 µM.

Test [4] deals with T2, Serine/threonine-protein kinase TAO1 (Homo sapiens). To be noted: at 10 µM.
The target of test [5] is T3, Serine/threonine-protein kinase TAO2 (Homo sapiens) (UniProt Q9UL54).
T3 sequence (whole entry): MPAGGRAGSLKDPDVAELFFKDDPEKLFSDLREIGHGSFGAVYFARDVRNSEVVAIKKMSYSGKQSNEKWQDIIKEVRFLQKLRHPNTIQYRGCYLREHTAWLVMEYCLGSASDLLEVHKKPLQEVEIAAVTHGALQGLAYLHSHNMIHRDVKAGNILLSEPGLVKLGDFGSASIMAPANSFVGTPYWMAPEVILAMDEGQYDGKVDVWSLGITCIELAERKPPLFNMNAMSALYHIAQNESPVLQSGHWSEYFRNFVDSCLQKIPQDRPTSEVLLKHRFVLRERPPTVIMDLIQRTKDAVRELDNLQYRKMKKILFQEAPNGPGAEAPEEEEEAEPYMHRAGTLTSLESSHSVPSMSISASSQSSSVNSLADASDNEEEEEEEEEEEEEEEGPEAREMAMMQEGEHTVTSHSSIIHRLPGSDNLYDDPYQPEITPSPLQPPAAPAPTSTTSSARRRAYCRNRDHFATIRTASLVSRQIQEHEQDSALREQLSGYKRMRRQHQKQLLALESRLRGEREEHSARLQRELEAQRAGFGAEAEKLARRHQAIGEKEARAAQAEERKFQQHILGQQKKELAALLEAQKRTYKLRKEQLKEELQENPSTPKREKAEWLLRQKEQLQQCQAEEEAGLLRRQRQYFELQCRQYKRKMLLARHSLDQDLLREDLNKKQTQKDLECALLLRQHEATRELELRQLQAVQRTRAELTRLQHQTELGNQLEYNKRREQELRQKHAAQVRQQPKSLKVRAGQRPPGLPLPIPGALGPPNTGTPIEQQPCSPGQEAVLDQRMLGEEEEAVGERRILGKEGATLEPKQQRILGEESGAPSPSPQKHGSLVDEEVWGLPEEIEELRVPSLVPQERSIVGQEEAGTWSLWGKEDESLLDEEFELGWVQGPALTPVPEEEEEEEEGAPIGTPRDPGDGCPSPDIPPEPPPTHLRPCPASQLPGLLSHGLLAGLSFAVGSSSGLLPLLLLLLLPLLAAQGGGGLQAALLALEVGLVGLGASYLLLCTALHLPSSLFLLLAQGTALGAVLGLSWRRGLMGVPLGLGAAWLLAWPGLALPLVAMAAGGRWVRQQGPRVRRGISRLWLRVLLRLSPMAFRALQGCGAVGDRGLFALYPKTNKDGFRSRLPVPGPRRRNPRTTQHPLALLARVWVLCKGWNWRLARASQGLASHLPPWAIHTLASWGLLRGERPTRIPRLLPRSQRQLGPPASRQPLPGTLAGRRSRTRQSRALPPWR
The conditions noted are these: at 10 µM.

In test [6] the target is T4, Serine/threonine-protein kinase TAO3 (Homo sapiens) (UniProt Q9H2K8).
T4 sequence (whole entry): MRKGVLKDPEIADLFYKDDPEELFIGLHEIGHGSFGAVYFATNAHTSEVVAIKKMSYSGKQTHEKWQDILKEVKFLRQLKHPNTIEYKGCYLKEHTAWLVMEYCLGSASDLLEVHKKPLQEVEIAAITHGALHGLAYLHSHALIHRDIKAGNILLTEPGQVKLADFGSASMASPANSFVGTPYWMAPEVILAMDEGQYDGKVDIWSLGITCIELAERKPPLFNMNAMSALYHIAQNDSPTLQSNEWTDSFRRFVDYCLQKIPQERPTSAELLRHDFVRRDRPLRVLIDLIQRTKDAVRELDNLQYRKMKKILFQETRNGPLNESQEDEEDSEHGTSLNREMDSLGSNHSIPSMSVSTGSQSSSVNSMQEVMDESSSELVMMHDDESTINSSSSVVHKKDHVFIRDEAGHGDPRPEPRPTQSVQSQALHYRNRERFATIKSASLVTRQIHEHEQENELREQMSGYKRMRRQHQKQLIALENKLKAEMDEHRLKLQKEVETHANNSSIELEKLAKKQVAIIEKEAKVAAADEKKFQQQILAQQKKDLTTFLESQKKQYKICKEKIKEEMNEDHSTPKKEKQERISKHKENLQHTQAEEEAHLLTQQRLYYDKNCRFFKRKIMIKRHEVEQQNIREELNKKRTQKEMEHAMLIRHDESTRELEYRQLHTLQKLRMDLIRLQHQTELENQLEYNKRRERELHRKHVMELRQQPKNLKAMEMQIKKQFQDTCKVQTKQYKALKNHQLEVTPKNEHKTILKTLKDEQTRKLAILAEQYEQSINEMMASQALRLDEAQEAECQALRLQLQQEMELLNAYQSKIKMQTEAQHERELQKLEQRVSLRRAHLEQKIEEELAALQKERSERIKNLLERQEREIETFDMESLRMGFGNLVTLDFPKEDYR
The conditions noted are these: at 1 µM.

In test [7] the target is T4, Serine/threonine-protein kinase TAO3 (Homo sapiens). The conditions noted are these: at 10 µM.
Test [8] addresses T5, Serine/threonine-protein kinase TBK1 (Homo sapiens) (UniProt Q9UHD2).
T5 sequence (whole entry): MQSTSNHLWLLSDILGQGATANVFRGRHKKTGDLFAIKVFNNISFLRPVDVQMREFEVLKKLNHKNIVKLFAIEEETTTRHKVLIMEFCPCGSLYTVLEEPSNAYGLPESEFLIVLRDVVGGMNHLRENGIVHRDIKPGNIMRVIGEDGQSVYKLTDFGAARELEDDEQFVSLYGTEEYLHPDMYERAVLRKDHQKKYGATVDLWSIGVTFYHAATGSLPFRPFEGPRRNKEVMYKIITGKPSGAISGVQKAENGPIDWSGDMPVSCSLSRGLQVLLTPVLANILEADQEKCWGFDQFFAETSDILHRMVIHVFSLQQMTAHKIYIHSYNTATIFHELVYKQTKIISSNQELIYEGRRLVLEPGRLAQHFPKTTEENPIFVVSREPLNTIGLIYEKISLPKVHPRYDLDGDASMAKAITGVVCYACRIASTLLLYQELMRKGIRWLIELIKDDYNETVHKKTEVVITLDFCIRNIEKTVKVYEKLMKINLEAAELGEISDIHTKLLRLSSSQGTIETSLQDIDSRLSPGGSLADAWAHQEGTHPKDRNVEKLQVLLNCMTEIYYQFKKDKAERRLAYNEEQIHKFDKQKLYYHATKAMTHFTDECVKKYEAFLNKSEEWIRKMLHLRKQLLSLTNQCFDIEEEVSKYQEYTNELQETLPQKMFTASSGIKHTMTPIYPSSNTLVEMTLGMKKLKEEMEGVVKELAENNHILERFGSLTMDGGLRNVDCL
The conditions noted are these: at 1 µM.

The structures appear in SMILES notation.

Regarding `Nc1ncnc2c1c(-c1ccc(Oc3ccccc3)cc1)cn2C1CCCC1`, the residual activity in test [1] was determined as 59%; in test [2] it was 81%; in test [3] it was 94%; in test [4], 81%; in test [5] it was 77%; in test [6], 92%. Besides, the results for the residual activity in test [7] and in test [8] were 77% and 61%, respectively.

(Values after ChEMBL document CHEMBL2218924, “A broad activity screen in support of a chemogenomic map for kinase signalling research and drug discovery” (Biochem J, 2013).)
